C diff HTS = inhibitors of Clostridium difficile growth. Clostridium difficile clinical isolate growth, OD600, 24 h; stronger effect = lower value. growth activity, negative = inhibition, % at 16 µg/mL (by protocol). 0.25% of 86,000 active;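 active = mean growth activity at or below -80% and every replicate also at or below -80%; inconclusive = mean at or below -80% but some replicate above -80%; inactive = mean growth activity above -80%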
T cruzi growth-1 = T. cruzi proliferation inhibition; inhibition, % at 8.34 µM; T. cruzi beta-gal in NIH3T3, GalScreen luminescence, 90 h; 5.9% of 77,000 active;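 active = mean inhibition above about 93%, with at least 55% of replicates each passing it, limit read from the data, passing the limit was not always enough; inconclusive = only one of those two conditions holds; inactive = neither condition holds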
Pf Dd2 growth = blocks growth of Plasmodium falciparum Dd2 parasites. P. falciparum Dd2 growth, SYBR Green, 72 h; stronger effect = lower value. 2.3% of 94,000 active. AID 1159554. activity change, % at 10 µM; in the data active = activity change below about -80%; inconclusive = no clear call, values can overlap the other calls
T cruzi growth-2 = inhibitors of T. cruzi proliferation. shares compounds with T cruzi growth-1. T. cruzi beta-gal in NIH3T3, GalScreen luminescence, 90 h. inhibition, % at 8.35 µM. 72% of 5,600 active;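 active = mean replicate inhibition above about 95% and at least 55% of replicates individually reaching it, limit read from the data; inconclusive = only one of the two criteria is met; inactive = neither criterion is met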
T cruzi growth-3 = inhibitors of T. cruzi proliferation | T. cruzi beta-gal in NIH3T3, GalScreen luminescence, 90 h | inhibition, % at 2.09 µM | shares compounds with T cruzi growth-1 | 21% of 5,600 active;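 active = mean inhibition above about 95%, with at least 55% of replicates also reaching it, limit read from the data; inconclusive = meets just one of the two conditions; inactive = meets neither condition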
3T3 cytotox = kills mouse NIH/3T3 fibroblasts; shares compounds with T cruzi growth-1; NIH/3T3 viability, CellTiter-Glo ATP luminescence, 90 h; cytotoxicity (signal decrease), % at 8.35 µM; 14% of 5,600 active; AID 651742;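 active = mean signal decrease across replicates above about 35% based on untreated-well scatter, with enough replicates individually passing, limit read from the data; inconclusive = no rule stated though some were filed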
NIH3T3 tox 2 = cytotoxicity in mouse NIH/3T3 fibroblasts. shares compounds with T cruzi growth-1. NIH/3T3 viability, CellTiter-Glo ATP luminescence, 90 h. inhibition, % at 24.9 µM. 56% of 5,600 active. AID 651744;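 active = mean loss of cell viability signal at or above a set limit, and enough replicates individually reaching it; inconclusive = meets only the mean limit or only the replicate share; inactive = meets neither condition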
Large screens that a line does not name were inactive (follow-up assays come after a bar, where shown). This is a sample that favours compounds with a hit; in the whole collection about 6.8% have one here.

COc1cccc(S(=O)(=O)N2CCCCN3[C@H](C2)[C@@H](c2ccc(C#CCC(C)C)cc2)[C@@H]3CO)c1	none
CN(C)C(=O)c1cccc(-c2ccc3c(c2)[C@@H]2[C@@H](CCN2S(=O)(=O)c2ccccc2)[C@H](CO)N3)c1	T cruzi growth-1 112 | T cruzi growth-2 97 | T cruzi growth-3 inactive | 3T3 cytotox inactive | NIH3T3 tox 2 inactive
Cc1ccc(S(=O)(=O)Nc2cccc3c2O[C@H](CN(C)S(=O)(=O)c2c(C)noc2C)[C@@H](C)CN([C@H](C)CO)C3=O)cc1	none (no result: T cruzi growth-1)
CCN1[C@@H]2Cn3c(ccc(-c4ccccc4F)c3=O)[C@H]1[C@@H](C(=O)NCCOC)[C@@H]2CO	none
CN(C)C(=O)c1cccc(-c2ccc([C@@H]3[C@@H](CO)N4CCCCN(C(=O)C5CCCC5)C[C@H]34)cc2)c1	none
C[C@H](CO)N1C[C@H](C)[C@H](CN(C)S(=O)(=O)c2ccc(Cl)cc2)OCCCC[C@H](C)Oc2ccc(NC(=O)C3CCCCC3)cc2C1=O	T cruzi growth-1 106 | T cruzi growth-2 111 | T cruzi growth-3 inactive | 3T3 cytotox inactive | NIH3T3 tox 2 51
Cn1cnc(S(=O)(=O)N2CCCCN3[C@H](CO)[C@H](c4ccc(C#CC5CCCC5)cc4)[C@H]3C2)c1	T cruzi growth-1 111 | T cruzi growth-2 95 | T cruzi growth-3 inactive | 3T3 cytotox inactive | NIH3T3 tox 2 105
COc1ccc(-c2ccc3c(c2)[C@@H]2[C@@H](CCN2S(=O)(=O)C2=NC(C)C=N2)[C@H](CO)N3C)cc1 (stereo partly drawn)	none
C[C@@H]1CN([C@@H](C)CO)C(=O)c2cc(NC(=O)NC3CCCCC3)ccc2O[C@@H](C)CCCCO[C@@H]1CN(C)C(=O)Nc1ccc2c(c1)OCO2	none
COC(=O)C[C@H]1CC[C@@H]2[C@@H](COc3ccc(NC(=O)NCc4ccccc4)cc3C(=O)N2C)O1	none
C[C@H](CO)N1C[C@H](C)[C@@H](CN(C)Cc2ccc(C(F)(F)F)cc2)OCCCC[C@H](C)Oc2ccc(NC(=O)Nc3ccc(F)cc3)cc2C1=O	T cruzi growth-1 inconclusive (no result: C diff HTS) | T cruzi growth-2 inactive | T cruzi growth-3 110 | 3T3 cytotox inactive | NIH3T3 tox 2 inactive
C[C@H](CO)N1C[C@H](C)[C@H](CN(C)Cc2cncnc2)Oc2cc(C3=CCCCC3)ccc2S1(=O)=O	none
Cc1cccc(S(=O)(=O)N2CC[C@@H]3[C@H](CO)N(C)c4ccc(Br)cc4[C@@H]32)c1	T cruzi growth-1 inconclusive | T cruzi growth-2 111 | T cruzi growth-3 inactive | 3T3 cytotox inactive | NIH3T3 tox 2 inactive
C[C@@H]1CN([C@@H](C)CO)C(=O)c2cccc(NC(=O)c3ccncc3)c2O[C@@H]1CN(C)Cc1ccc(Cl)c(Cl)c1	T cruzi growth-1 97 | T cruzi growth-2 100 | T cruzi growth-3 inactive | 3T3 cytotox inactive | NIH3T3 tox 2 inactive
COCCNC(=O)C[C@H]1CC[C@H]2[C@@H](COC[C@H](O)CN2Cc2cccc(-c3ccncc3)c2)O1	none
O=C(CN1CCOCC1)N1CCCCN2[C@H](CO)[C@@H](c3ccc(-c4ccccc4F)cc3)[C@H]2C1	none
C[C@@H]1CCCCO[C@@H](CN(C)Cc2ccccc2)[C@H](C)CN([C@H](C)CO)C(=O)c2cc(NC(=O)CCC(F)(F)F)ccc2O1	none
C[C@@H]1CN([C@H](C)CO)S(=O)(=O)c2ccc(C3=CCCCC3)cc2O[C@H]1CN(C)Cc1ccccc1	T cruzi growth-1 118.7 (no result: C diff HTS) | T cruzi growth-2 inactive | T cruzi growth-3 101.1 | 3T3 cytotox 78.3 | NIH3T3 tox 2 105.8
C[C@@H]1CN([C@H](C)CO)C(=O)c2cc(NC(=O)Nc3cccc4ccccc34)ccc2O[C@@H](C)CCCCO[C@H]1CN(C)C(=O)C1CCCCC1	T cruzi growth-1 inconclusive | T cruzi growth-2 104 | T cruzi growth-3 106 | 3T3 cytotox inactive | NIH3T3 tox 2 inactive
C/C=C/c1ccc([C@@H]2[C@@H](CO)N(C(C)=O)[C@@H]2CNC(=O)CC2CC2)cc1	T cruzi growth-1 inconclusive | T cruzi growth-2 inactive | T cruzi growth-3 inactive | 3T3 cytotox inactive | NIH3T3 tox 2 inactive
C[C@@H]1CN([C@@H](C)CO)S(=O)(=O)c2ccc(C#Cc3ccccc3)cc2O[C@H]1CN(C)S(C)(=O)=O	none
C[C@@H]1CCCCO[C@@H](CN(C)Cc2ccc(C(F)(F)F)cc2)[C@H](C)CN([C@@H](C)CO)C(=O)c2cc(NC(=O)Nc3ccc(C(F)(F)F)cc3)ccc2O1	T cruzi growth-1 inconclusive | T cruzi growth-2 102 | T cruzi growth-3 117 | 3T3 cytotox inactive | NIH3T3 tox 2 inactive
O=C(C1CCCCC1)N1C[C@@H]2[C@H](c3ccccc31)[C@H](CO)N2Cc1ccccc1Cl	T cruzi growth-1 105 | T cruzi growth-2 99 | T cruzi growth-3 inactive | 3T3 cytotox inactive | NIH3T3 tox 2 inactive
COc1ccc(S(=O)(=O)N[C@H]2C=C[C@H](CC(=O)N3CCN(c4ccccc4)CC3)O[C@H]2CO)cc1	none
CN(C)C(=O)C[C@H]1C[C@@H]2c3cc(NS(=O)(=O)c4ccc(F)cc4)ccc3O[C@@H]2[C@@H](CO)O1	none
COc1ccc(-c2cnc3c(c2)C(=O)N([C@@H](C)CO)C[C@H](C)[C@@H](CN(C)S(=O)(=O)c2ccc(OC)cc2)O3)cc1	T cruzi growth-1 105 (no result: C diff HTS) | T cruzi growth-2 104 | T cruzi growth-3 inactive | 3T3 cytotox inactive | NIH3T3 tox 2 inconclusive
CC=Cc1ccc2n(c1=O)C[C@H]1[C@H](CO)[C@@H](C(=O)N3CCCCC3)N(Cc3ccccc3OC)[C@@H]21 (mixture of isomers)	none
Cc1ccc(S(=O)(=O)N(C)C[C@H]2Oc3c(cccc3N(C)C)C(=O)N([C@H](C)CO)C[C@H]2C)cc1	none
O=C(C[C@H]1CC[C@H]2[C@@H](COC[C@H](O)CN2Cc2ccc3c(c2)OCO3)O1)Nc1ccccc1	none
C[C@H]1CCCCO[C@@H](CN(C)C(=O)Nc2ccc(C(F)(F)F)cc2)[C@@H](C)CN([C@@H](C)CO)C(=O)c2cc(NC(=O)c3ccccc3)ccc2O1	T cruzi growth-1 102, Pf Dd2 growth -84 | T cruzi growth-2 108 | T cruzi growth-3 113 | 3T3 cytotox inactive | NIH3T3 tox 2 inactive
Cn1cnc(S(=O)(=O)N2CCCCN3[C@@H](CO)[C@H](c4ccc(-c5cccc(F)c5)cc4)[C@@H]3C2)c1	none
COc1ccccc1-c1ccc([C@@H]2[C@@H](C#N)N(C(=O)C3CCC3)[C@@H]2CO)cc1	T cruzi growth-1 98 | T cruzi growth-2 inactive | T cruzi growth-3 inactive | 3T3 cytotox inactive | NIH3T3 tox 2 inactive

Assay outcomes: PubChem, Broad Institute
